Only a selection was taken, and hits are over-represented in it overall.
mHTT CaM bind – disrupts binding of mutant huntingtin to calmodulin | P42858 | AlphaScreen His-mHTT/GST-CaM binding, luminescence | inhibition, % at 15 µM | 190,000 tested, 3.6% active | AID 1671202;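 also: 0% = both proteins with DMSO and 100% = one protein alone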
Target sequence (P42858 whole entry, looked up, stated change not applied): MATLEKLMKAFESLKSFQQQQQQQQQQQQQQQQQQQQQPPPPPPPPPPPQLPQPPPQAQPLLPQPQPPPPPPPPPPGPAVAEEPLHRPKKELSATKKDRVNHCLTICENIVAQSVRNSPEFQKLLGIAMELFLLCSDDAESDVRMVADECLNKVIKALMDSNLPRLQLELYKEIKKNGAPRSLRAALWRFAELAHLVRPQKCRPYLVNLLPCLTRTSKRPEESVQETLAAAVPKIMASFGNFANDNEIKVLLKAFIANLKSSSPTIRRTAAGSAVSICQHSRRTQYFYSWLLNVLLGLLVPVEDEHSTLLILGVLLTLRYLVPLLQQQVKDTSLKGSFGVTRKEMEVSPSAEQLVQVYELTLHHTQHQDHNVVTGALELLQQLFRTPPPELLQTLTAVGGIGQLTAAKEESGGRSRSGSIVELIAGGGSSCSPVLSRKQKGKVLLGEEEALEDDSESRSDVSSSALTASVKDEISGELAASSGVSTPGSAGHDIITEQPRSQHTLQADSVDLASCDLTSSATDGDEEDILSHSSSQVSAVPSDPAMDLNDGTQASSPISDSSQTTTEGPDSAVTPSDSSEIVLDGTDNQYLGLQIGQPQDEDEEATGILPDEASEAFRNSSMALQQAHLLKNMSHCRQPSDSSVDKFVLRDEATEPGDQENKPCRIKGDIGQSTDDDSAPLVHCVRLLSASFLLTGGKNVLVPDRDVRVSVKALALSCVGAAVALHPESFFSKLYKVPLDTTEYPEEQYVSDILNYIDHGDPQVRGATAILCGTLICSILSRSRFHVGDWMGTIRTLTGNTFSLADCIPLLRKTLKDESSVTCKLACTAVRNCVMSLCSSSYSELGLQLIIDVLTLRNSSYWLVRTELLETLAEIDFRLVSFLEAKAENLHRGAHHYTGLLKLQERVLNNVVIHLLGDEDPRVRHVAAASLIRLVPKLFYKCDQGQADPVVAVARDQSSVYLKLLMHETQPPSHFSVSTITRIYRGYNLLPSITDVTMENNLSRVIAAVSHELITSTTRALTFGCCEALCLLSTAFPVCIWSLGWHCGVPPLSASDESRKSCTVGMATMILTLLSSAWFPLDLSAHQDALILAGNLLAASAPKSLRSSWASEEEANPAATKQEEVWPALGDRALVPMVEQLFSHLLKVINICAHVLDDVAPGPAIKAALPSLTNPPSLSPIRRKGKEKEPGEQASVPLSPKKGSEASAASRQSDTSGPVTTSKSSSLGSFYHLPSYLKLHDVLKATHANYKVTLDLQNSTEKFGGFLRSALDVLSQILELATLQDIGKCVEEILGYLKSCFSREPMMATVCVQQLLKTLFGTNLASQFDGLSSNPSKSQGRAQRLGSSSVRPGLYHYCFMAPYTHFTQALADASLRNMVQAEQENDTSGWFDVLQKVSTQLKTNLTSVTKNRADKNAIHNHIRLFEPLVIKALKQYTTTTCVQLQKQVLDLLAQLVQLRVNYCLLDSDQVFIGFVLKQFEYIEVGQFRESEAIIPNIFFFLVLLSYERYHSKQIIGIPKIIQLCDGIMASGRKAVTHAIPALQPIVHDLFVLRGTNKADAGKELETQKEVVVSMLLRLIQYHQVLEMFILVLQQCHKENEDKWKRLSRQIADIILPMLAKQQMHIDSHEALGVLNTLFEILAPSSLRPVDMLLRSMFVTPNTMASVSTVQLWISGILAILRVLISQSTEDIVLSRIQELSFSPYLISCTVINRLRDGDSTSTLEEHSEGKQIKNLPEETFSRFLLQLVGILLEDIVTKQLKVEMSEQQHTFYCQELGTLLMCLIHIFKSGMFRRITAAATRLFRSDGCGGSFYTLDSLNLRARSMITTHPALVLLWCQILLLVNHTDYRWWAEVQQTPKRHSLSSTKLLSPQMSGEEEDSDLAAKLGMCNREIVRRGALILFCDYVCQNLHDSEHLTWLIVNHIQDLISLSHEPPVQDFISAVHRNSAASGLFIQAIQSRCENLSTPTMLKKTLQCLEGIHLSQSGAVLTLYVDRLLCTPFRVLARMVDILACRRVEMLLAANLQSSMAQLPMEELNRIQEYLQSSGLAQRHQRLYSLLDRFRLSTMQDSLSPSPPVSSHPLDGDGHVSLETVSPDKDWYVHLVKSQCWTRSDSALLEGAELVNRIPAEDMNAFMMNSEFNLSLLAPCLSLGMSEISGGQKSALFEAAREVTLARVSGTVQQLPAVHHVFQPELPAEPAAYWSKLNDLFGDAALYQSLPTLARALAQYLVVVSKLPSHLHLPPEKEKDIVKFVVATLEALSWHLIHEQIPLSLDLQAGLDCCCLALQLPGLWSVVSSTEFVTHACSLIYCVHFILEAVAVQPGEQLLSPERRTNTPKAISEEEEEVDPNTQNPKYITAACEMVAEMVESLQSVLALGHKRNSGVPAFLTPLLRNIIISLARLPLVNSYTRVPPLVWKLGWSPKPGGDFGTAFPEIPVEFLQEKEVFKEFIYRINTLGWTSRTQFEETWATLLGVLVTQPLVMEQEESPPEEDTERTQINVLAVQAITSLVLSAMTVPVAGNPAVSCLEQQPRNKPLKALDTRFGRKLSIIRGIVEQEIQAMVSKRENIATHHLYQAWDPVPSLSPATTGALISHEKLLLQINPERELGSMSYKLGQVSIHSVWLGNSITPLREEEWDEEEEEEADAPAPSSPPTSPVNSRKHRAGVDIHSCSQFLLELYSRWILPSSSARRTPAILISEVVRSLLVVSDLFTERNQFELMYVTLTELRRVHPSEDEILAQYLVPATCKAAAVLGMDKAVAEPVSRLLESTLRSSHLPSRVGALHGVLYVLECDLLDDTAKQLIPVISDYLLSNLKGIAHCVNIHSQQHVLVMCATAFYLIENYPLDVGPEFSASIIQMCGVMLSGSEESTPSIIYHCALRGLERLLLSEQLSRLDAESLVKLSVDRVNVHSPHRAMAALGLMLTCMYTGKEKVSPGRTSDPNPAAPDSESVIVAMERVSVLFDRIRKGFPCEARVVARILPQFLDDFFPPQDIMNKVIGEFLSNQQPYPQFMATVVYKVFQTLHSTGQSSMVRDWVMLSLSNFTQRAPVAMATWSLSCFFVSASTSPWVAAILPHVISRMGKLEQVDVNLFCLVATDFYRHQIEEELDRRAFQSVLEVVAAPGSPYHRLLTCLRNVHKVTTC
Pf apPOL block – Pf-apPOL DNA polymerase inhibition. Recombinant Pf-apPOL, molecular beacon fluorescence, 1.5 h. inhibition, % at 10 µM. 210,000 tested, 0.25% active. AID 1794808
Starred values were filed as active, the others as inactive; ! = repeats disagree. Rule as the data show it: active = inhibition above about 50%; inactive = the rest.

Nc1cccc2ccc(-c3cnc4ccccc4c3)nc12 was read as mHTT CaM bind 57.0* and Pf apPOL block -1.0.
Screening CC1CCCCC1NC(=O)c1cccn2c(=O)c3ccccc3nc12 (stereo unspecified) returned mHTT CaM bind 8.0 and Pf apPOL block -1.8.
`O=C(CC1CCCCC1)N1CCN(c2nnc3c(Cl)cccn23)CC1` gave mHTT CaM bind 59.7* and Pf apPOL block -9.9.
Screening O=C(NCc1cccnc1)C1CCN(c2cc(N3CCCCC3)ncn2)CC1 returned mHTT CaM bind -4.0 and Pf apPOL block 1.6.
Screening Cc1ccc(NS(=O)(=O)c2ccc3[nH]c4c(c3c2)CCCCC4)nc1 returned mHTT CaM bind 60.4* and Pf apPOL block -3.8.
For CN(CCc1ccccn1)Cc1ccsc1 the results were mHTT CaM bind 0.4 and Pf apPOL block 1.8.
COc1ccc(C(C[N+](=O)[O-])Sc2cccc3cccnc23)cc1 (stereo unspecified) was read as mHTT CaM bind 100.0* and Pf apPOL block -4.2.
For OCCN(Cc1ccccc1)CC(O)COc1ccc(Cl)cc1Cl (stereo unspecified) the results were mHTT CaM bind 50.7* and Pf apPOL block 4.4.
For O=C(Cc1nnc(-c2cccc(F)c2)o1)Nc1ccccc1 the results were mHTT CaM bind -6.3 and Pf apPOL block 1.2.
For CCOc1ccc(NC(=O)C2CCN(C(=O)c3ccc(F)cc3)CC2)cc1 the results were mHTT CaM bind 3.1 and Pf apPOL block -9.8.
Screening CCOC1=NN(c2ccc([N+](=O)[O-])cc2)C(=O)/C1=C\c1ccccc1C(F)(F)F returned mHTT CaM bind 62.0* and Pf apPOL block -2.6.
For COc1ccccc1C(=O)N1CCCN(c2ncccc2-c2nc(C(C)C)no2)CC1 the results were mHTT CaM bind 1.6 and Pf apPOL block -7.7.
Screening CCCn1cc2c3c(cccc31)CN(C(=O)NCCCOC)CC2 returned mHTT CaM bind 18.6 and Pf apPOL block -1.8.
For CCCNC(=O)c1cnn2c(C)c(Cc3ccc(Cl)cc3)c(C)nc12 the results were mHTT CaM bind 6.0 and Pf apPOL block -12.3.
Screening Cc1ccc(C(=O)N2CCC(CCNS(=O)(=O)c3ccccc3)CC2)cc1 returned mHTT CaM bind 36.6 and Pf apPOL block -3.2.
CNC(=O)Nc1ccc(C2(C(=O)N3CCN(c4ccccc4)CC3)CCC2)cc1 was read as mHTT CaM bind 10.5 and Pf apPOL block 0.6.
Cc1ccccc1C1C2=C(CC(C)(C)CC2=O)NC2=C1C(=O)CC(C)(C)C2 was read as mHTT CaM bind 1.5 and Pf apPOL block -8.5.
For O=C(Sc1cccc2cccnc12)c1ccc([N+](=O)[O-])cc1 the results were mHTT CaM bind 100.0* and Pf apPOL block -2.5.
Screening Cc1ccc(-c2noc(C3CCN(CC(=O)Nc4ccccc4C)CC3)n2)cc1 returned mHTT CaM bind -6.2 and Pf apPOL block 0.4.
CN1CN=C2SC3(COC(c4ccccc4Cl)OC3)C(=O)N2C1 (stereo unspecified) was read as mHTT CaM bind 3.0 and Pf apPOL block -5.2.
For COc1cc(/C=C/c2ccc3cccc(O)c3n2)c(Br)cc1O the results were mHTT CaM bind 48.0 and Pf apPOL block -7.5.
CC(C)NC(=O)c1cc2nc(N(C)C)n(-c3ccc(F)cc3)c2s1 was read as mHTT CaM bind 5.8 and Pf apPOL block 0.5.
Screening Fc1ccc(-c2cc3n(c2)CCn2cccc2-3)c(F)c1 returned mHTT CaM bind 100.0* and Pf apPOL block -2.1.
O=C(O)C1CC(=O)N(c2cccc(Cl)c2Cl)C1 (stereo unspecified) was read as mHTT CaM bind -4.0 and Pf apPOL block -0.3.
CC(=O)Nc1ccc(N=Cc2ccccc2O)cc1 was read as mHTT CaM bind 4.0 and Pf apPOL block -0.2.
Cc1cc(C)n(CCNC(=O)c2cc(-c3ccco3)on2)n1 was read as mHTT CaM bind -0.3 and Pf apPOL block 5.8.
`CCCCNC(=O)CN1C(=O)/C(=C/c2ccc(C(F)(F)F)cc2)Sc2ccccc21` gave mHTT CaM bind -6.0 and Pf apPOL block 2.3.
For CC1CCN(Cc2nc(-c3ccc(N4CCCC(C)C4)nc3)no2)CC1 (stereo unspecified) the results were mHTT CaM bind -0.3 and Pf apPOL block -1.5.
`Cc1cc(-c2cc(Cl)ccc2O)n[nH]1` gave mHTT CaM bind 5.5 and Pf apPOL block -4.0.
`COc1cccc(CNC(=O)N2CCCC3(C2)Nc2ccccc2NC3=NC(C)(C)C)c1` (stereo unspecified) gave mHTT CaM bind 68.7* and Pf apPOL block 3.9.
CCc1cccc(N=c2oc3c(C)ncc(CO)c3cc2C(=O)Nc2ccc(C)cc2)c1 was read as mHTT CaM bind 5.0 and Pf apPOL block 28.1.
For COc1ccc(S(=O)(=O)N2CCCCC2CC(=O)Nc2ncccn2)cc1 (stereo unspecified) the results were mHTT CaM bind 0.0 and Pf apPOL block -3.0.
CC(=O)N(C1=C(Nc2ccccc2)C(=O)c2ccccc2C1=O)c1ccccc1 was read as mHTT CaM bind 54.6* and Pf apPOL block -3.1.
For CCOc1cccc(N2C(=O)CC(N(C)Cc3ccccc3)C2=O)c1 (stereo unspecified) the results were mHTT CaM bind 2.3 and Pf apPOL block 0.0.
`CCCC(=O)N1CCc2cc(OC)c(OC)cc2C1COc1ccc(OC)cc1` (stereo unspecified) gave mHTT CaM bind 6.8 and Pf apPOL block -0.5.
Screening COc1cccc(NC(=O)CC2Nc3ccccc3NC2=O)c1 (stereo unspecified) returned mHTT CaM bind 8.5 and Pf apPOL block 3.1.
COc1cc(OC)c(OC)cc1/C=C1\Cc2ccccc2C1=O was read as mHTT CaM bind 0.0 and Pf apPOL block -5.4.
`CC1c2cccn2CCN1C(=O)Nc1ccc(F)cc1F` (stereo unspecified) gave mHTT CaM bind 9.6 and Pf apPOL block -12.1.
`COc1ccc(OC)c(NC(=O)N2CCc3nc[nH]c3C2)c1` gave mHTT CaM bind 19.4 and Pf apPOL block -0.5.
O=C(Nc1ccc(Cl)c(-c2nc3ccccc3[nH]2)c1)c1ccc(Br)o1 was read as mHTT CaM bind 15.0 and Pf apPOL block -0.8.
For Cc1cc(=O)oc(C)c1C(=O)NCc1ccccn1 the results were mHTT CaM bind 57.0* and Pf apPOL block -7.1.
O=S(=O)(c1cccn2cnnc12)N(Cc1cccc(F)c1)c1ccc(F)cc1 was read as mHTT CaM bind 50.7* and Pf apPOL block 41.9.
For COc1ccc(-c2nnc(Nc3ccc(CC(N)=O)cc3)c3ccccc23)cc1 the results were mHTT CaM bind 26.0 and Pf apPOL block -17.7.
For Cc1ccc(N(CC(O)CN2C(=O)NC(C)(C)C2=O)S(=O)(=O)c2ccc([N+](=O)[O-])cc2)cc1 (stereo unspecified) the results were mHTT CaM bind 61.0* and Pf apPOL block -3.1.
O=C(c1cccc(Oc2cc(-c3ccccc3)ncn2)c1)N1CCCC1 was read as mHTT CaM bind 70.3* and Pf apPOL block 60.4*.
For CCC(=O)Nc1ccc(C(=O)Nc2cccc(C(=O)NC(C)(C)C)c2)cc1 the results were mHTT CaM bind 13.0 and Pf apPOL block 9.8.

Assay outcomes: PubChem BioAssay, University of Kansas High Throughput Screening Laboratory
